# Source: PubChem BioAssay (Tox21)
# Where “and” joins values, the source holds several entries; their conditions need not be identical. Identical values can stand only once. Inconclusive results are not listed. Where a call stands in place of a potency, no number is given. Some structures have more than one record in an assay (separate samples or runs), and their calls can disagree. Calls of active or inactive are those of the source. Calls follow the shape of the dose curve; as a rule, active = well fitted cell-killing curve with a large enough effect in the repeat runs; inconclusive = weak or mixed curves, or effect the other way; inactive = no such curve, though single readings can be large or run the other way.
# Experiment: qHTS assay to identify small molecule agonists of the estrogen receptor alpha (ER-alpha) signaling pathway in the presence of an antagonist - cell viability counter screen (AID 1259386);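 also: cells exposed to compounds for 22 h at 37 °C before the viability read; nearly all actives have a fitted effect of over 30% in size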
# Settings: VM7Luc4E2 viability, CellTiter-Fluor fluorescence, 22 h; series mostly up to 92.4 µM; activity change, negative = cytotoxicity: at the top concentration
# Description: National Center for Advancing Translational Sciences [NCATS]
# NIH Chemical Genomics Center [NCGC]
# U.S. Environmental Protection Agency [EPA]
# National Institutes of Environmental Health Sciences [NIEHS]
# National Toxicology Program [NTP]
# U.S. Food and Drug Administration [FDA]
# Estrogen receptor (ER), a member of nuclear hormone receptor plays an important role in development, metabolic homeostasis and reproduction. Two subtypes of ER, ER-alpha and ER-beta, have similar expression patterns with some uniqueness in both types. Endocrine disrupting chemicals (EDCs) and their interactions with steroid hormone receptors like ER causes disruption of normal endocrine function. Therefore, it is important to understand the effect of environmental chemicals in ER signaling pathway. For identifying ER agonists, VM7Luc4E2 cell line has been used in the current assay.
# VM7Luc4E2 cell line (provided by Denison MS, University of California) endogenously expresses full-length ER-alpha and is stably transfected with a plasmid containing four estrogen responsive elements (ERE) upstream of a luciferase reporter gene. This current screening for measuring luciferase reporter gene activity using VM7Luc4E2 cells against Tox21 10K library collection is a confirmation study on agonist mode screening in presence of ER-antagonist (ICI-182,780) at 10.0nM final concentration. The cytotoxicity of the compounds was tested in parallel by measuring the cell viability using CellTiter-Fluor assay system (Promega, Madison, WI) in the same wells.
# Tox21 Assay Protocol Summary:
# VM7Luc4E2 cells were cultured in phenol red free assay medium containing 10% charcoal stripped FBS for 5 days prior to the assay. The cells were dispensed at 4,000 cells in 4uL of assay medium per well into white wall/solid-bottom 1536-well plates (Corning Life Sciences, Corning, NY) using a Multidrop Combi (Thermo Fisher Scientific Inc., Waltham, MA) dispenser. After the assay plates were incubated at 37C and 5% CO2 for 24hr, 1uL of 10.0nM (final concentration) ICI-182,780 or assay buffer was added using two separate tips of Flying Reagent Dispenser (FRD, Aurora Discovery, San Diego, CA). Then 23nL of compounds dissolved in DMSO at 15 concentrations and positive controls or DMSO only was transferred to the assay plates by a Pintool station (Wako, San Diego, CA). The assay plates were incubated at 37C and 5% CO2 for 22hr. After 21hr incubation at 37C, 1uL/well CellTiter-Fluor reagent (Promega Corporation, Madison, WI) was added to each well using FRD and after 1hr incubation at 37C and 5% CO2, the fluorescence signal was measured on ViewLux plate reader (PerkinElmer, Shelton, CT).
# Potency is read from the fitted curve at half-maximal effect.
Compound,Potency,"activity change, negative = cytotoxicity"
C1N2CN3CN1CN(C2)C3,inactive,–
CNC[C@H](O)c1cccc(O)c1,inactive,–
OC(Cn1cncn1)(Cn1cncn1)c1ccc(F)cc1F,inactive,–
C[C@]12C=CC(=O)C=C1CC[C@@H]1[C@@H]2[C@@H](O)C[C@@]2(C)[C@H]1CC[C@]2(O)C(=O)CO,inactive,–
O=C(O)c1cc(N=Nc2ccc(S(=O)(=O)Nc3ccccn3)cc2)ccc1O,61.3 µM (active) and 30.6 µM (active) and 29.8 µM (active),–
O=C1CN(/N=C/c2ccc([N+](=O)[O-])o2)C(=O)N1,30.5 µM (active) and 54.5 µM (active) and 18.8 µM (active),–
Cn1c(=O)c2[nH]cnc2n(C)c1=O,inactive,–
Cc1noc(NS(=O)(=O)c2ccc(N)cc2)c1C,inactive,–
O=C(O)/C=C\C(=O)O,inactive,–
CCCCCCCCCCCCCCCC(=O)O,inactive,–
Oc1ccc(/C=C/c2cc(O)cc(O)c2)cc1,–,-10.3% [at 42.5 µM] (inactive)
O=C(O)CCCCCCCC(=O)O,inactive,–
Nc1ccc(S(=O)(=O)Nc2nccs2)cc1,inactive,–
O=c1cc[nH]c(=S)[nH]1,inactive,–
CCCCOC(=O)CC(CC(=O)OCCCC)(OC(C)=O)C(=O)OCCCC,inactive,–
NC(=O)c1ccccc1O,inactive,–
Cc1cn([C@H]2C[C@H](N=[N+]=[N-])[C@@H](CO)O2)c(=O)[nH]c1=O,inactive,–
CC(O)CO (stereo not given),inactive,–
O=C(O)C(=O)O,inactive,–
Cc1ccc(O)cc1,inactive,–

Compound,Potency,"activity change, negative = cytotoxicity"
CCCNC(=O)NS(=O)(=O)c1ccc(Cl)cc1,inactive,–
Nc1ccc(O)c(C(=O)O)c1,48.1 µM (active) and 54.5 µM (active),–
N=C(N)c1ccc(OCCCCCOc2ccc(C(=N)N)cc2)cc1,–,-6.23% [at 42.5 µM] (inactive)
CC(=O)NS(=O)(=O)c1ccc(N)cc1,inactive,–
c1ccc2[nH]ccc2c1,60.1 µM (active) and inactive,–
CC(O)C(=O)O (stereo not given),inactive,–
O=NO,inactive,–
O=C(O)c1cccc([N+](=O)[O-])c1,inactive,–
O=c1ccc2ccccc2o1,inactive,–
CCCCC1C(=O)N(c2ccccc2)N(c2ccccc2)C1=O,inactive,–
O=C(O)CCC(=O)O,inactive,–
C/C=C/c1ccc(OC)cc1,inactive,–
Nc1ccc(C(=O)O)cc1,inactive,–
CC(C)[C@@H]1CC[C@@H](C)C[C@H]1O,inactive,–
NC(=O)NC1NC(=O)NC1=O (stereo not given),inactive,–
CC(=O)Nc1nnc(S(N)(=O)=O)s1,inactive,–
CCCC(CCC)C(=O)O,inactive,–
O=S(=O)(O)c1ccc2cc(O)ccc2c1,inactive,–
O=C(O)c1[nH]n(-c2ccc(S(=O)(=O)O)cc2)c(=O)c1N=Nc1ccc(S(=O)(=O)O)cc1,29.8 µM (active) and 61.3 µM (active) and 25.5 µM (active),–
O=C(c1ccccc1)C(O)c1ccccc1 (stereo not given),inactive,–
